Shown are actives, neighbours in structure and some others; about 9.2% of the full set was active somewhere.
NPC1 promoter act – activators of NPC1 promoter. Potency, µM (doses to about 9.22 µM), for the others: at the top dose activation, most hits filed as activators. 2.4% of 320,000 active. Huh7 NPC1 promoter luciferase reporter, 24 h. AID 485313; further: % of control where 0% means no effect; nearly all actives have a fitted effect of over 60% in size
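Quantitative HTS used a cell-based reporter: Huh7 cells stably bearing the NPC1 promoter upstream of luciferase were treated with compounds for 24 h, and promoter activation was read as luminescence.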
Rab9 promoter act – activators of Rab9 promoter; Potency, µM (doses to about 9.22 µM), for the others: at the highest dose activation, negative = inhibition, usual class: activators; 2.8% of 320,000 active; AID 485297; Huh7 Rab9 promoter-luciferase reporter, luminescence, 24 h; further: % of control where 0% means no effect; nearly all actives have a fitted effect of over 60% in size
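Huh7 cells stably carrying a Rab9 promoter-luciferase reporter, 1500 cells per well in OP-MEM I with 10% FBS, treated with compound 24 hours at 37C. Luciferase activity read by luminescence after 10 minutes with Amplite reagent.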
FLuc counter – inhibits or activates purified firefly luciferase, miR-21 counter-screen; Potency, µM (highest dose often 57.5 µM), for the others: at the highest dose activity change, negative = inhibition, hits mostly inhibitors; P08659; purified FLuc, Km substrates, luminescence inhibition; AID 588342; 6.9% of 360,000 active;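 further: plate controls were vehicle for no effect and reference inhibitor for full effect; nearly all actives have a fitted effect of over 55% in size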
Target sequence (P08659 whole entry, looked up): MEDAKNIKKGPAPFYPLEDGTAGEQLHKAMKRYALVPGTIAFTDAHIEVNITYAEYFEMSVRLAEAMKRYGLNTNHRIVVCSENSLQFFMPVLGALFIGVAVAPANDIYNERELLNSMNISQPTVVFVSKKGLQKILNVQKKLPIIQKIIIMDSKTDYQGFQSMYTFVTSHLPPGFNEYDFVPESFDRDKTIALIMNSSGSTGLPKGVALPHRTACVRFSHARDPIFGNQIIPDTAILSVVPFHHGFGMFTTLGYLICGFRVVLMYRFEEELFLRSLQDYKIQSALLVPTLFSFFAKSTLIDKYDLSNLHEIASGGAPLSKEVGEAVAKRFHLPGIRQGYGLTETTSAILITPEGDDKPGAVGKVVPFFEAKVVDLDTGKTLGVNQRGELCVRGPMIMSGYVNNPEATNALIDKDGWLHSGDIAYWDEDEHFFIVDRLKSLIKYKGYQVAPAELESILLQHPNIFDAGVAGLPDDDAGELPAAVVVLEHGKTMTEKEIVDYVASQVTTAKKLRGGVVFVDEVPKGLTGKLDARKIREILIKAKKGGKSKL
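Purified P. pyralis luciferase (10nM final) with 10uM D-luciferin and 10uM ATP (Km levels) in 50mM Tris acetate pH 7.5, 10mM Mg acetate, 0.01% Tween-20, 0.05% BSA; qHTS 6-point titration, ~60 µM downward; luminescence read.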
ELG1 repair inh – ELG1-dependent DNA repair inhibition. AID 504467. HEK293T ELG1-luciferase reporter, luminescence, 16 h; DNA damage induced by 5-fluorouridine. Potency, µM (doses to about 46.1 µM), without a hit: top-dose activity change, negative = inhibition, hits mostly inhibitors. 2.3% of 330,000 active; further: on the % scale 0 is the no-effect control and ±100 the full control effect; nearly all actives have a fitted effect of over 55% in size
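Cells (2,000 per well) received 5-fluorouridine plus test compound or DMSO and were incubated 16 hr at 37 °C, 5% CO2. Luciferase activity was read by luminescence 30 min after ONE-Glo addition; signal suppression marked inhibition of damage-induced ELG1 function.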
ELG1 genotox – inducers of genotoxicity in HEK293T ELG1-luciferase cells; 1.3% of 330,000 active; Potency, µM (top dose mostly 46 µM), without a hit: top-dose activity change, positive = activation, actives largely listed as activators; HEK293T ELG1-luciferase reporter, luminescence, 16 h; further: % of control where 0% means no effect; nearly all actives have a fitted effect of over 60% in size
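Genotoxicity was scored as increased ELG1-luciferase reporter signal, measured by ONE-Glo luminescence (30 min, room temperature). Compound or vehicle exposure of the HEK293T reporter cells lasted 16 hr at 37°C.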
SMN2 splice up – increases expression of the SMN2 splice variant; HEK293 SMN2-luciferase splicing reporter, luminescence, 30-36 h; Potency, µM (highest dose often 46.1 µM), for the others: at the highest dose activity change, positive = activation, hits mostly activators; AID 1458; 2.8% of 210,000 active; further: % of control where 0% means no effect; nearly all actives have a fitted effect of over 55% in size
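HEK293 cells carry an SMN2 minigene-luciferase reporter in which exon 7 inclusion puts luciferase in frame. Cells were seeded at 2000 cells/well, attached for 10-12 hours, then exposed to compounds for 30-36 hours at 37C before ONE-Glo luminescence.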
Active calls of the source: *; ? = inconclusive; . = no result shown; [ ] = another dose, or the depositor's remark. The call rests on the fitted dose curve; in most records, active means well fitted curve in the direction sought with a large enough effect; inconclusive means small, poorly fitted or top-dose-only effect, or another doubt; inactive means no such curve, though single readings can be large; an effect the other way counts as inactive or inconclusive. Potency means the concentration at half of the fitted maximal effect.

SMILES	NPC1 promoter act	Rab9 promoter act	FLuc counter	ELG1 repair inh	ELG1 genotox	SMN2 splice up
C=CCNC(=S)Nc1ccc(Br)cc1F	-1.7%	0.8%	-2.0%	11.0%	-2.2%	-20.4%
O=C(c1cnccn1)N1CCC2(CCCN(Cc3ccncc3)C2)CC1	.	.	.	.	.	-1.5%
CN=c1scc(C)n1/N=C/c1cc(Br)c(O)c(OC)c1	1.7%	25.8%	16.9µM*	?	1.5%	?
COc1cccc(CNC(=O)c2cc3c(=O)n(Cc4cccnc4)ccc3nc2C)c1	.	.	0.4%	.	.	.
Cc1ccc(-c2nc3n(n2)Cc2ccccc2-3)cc1	3.55µM*	3.16µM*	0.301µM*	?	?	1.26µM*
Cc1noc(C)c1S(=O)(=O)N1CCc2nc(-c3ccccc3)c3c(c2C1)CO[C@@H](C)C3	.	.	.	.	.	-5.4%[9.22 µM]
Cc1csc(NC(=O)NCC2CCCC(CNC(=O)Nc3nc(C)cs3)C2)n1 (stereo not given)	3.55µM*	20.5%	?	?	-1.4%	.
O=C(NCCc1ccccc1)c1nc2nc(-c3cccs3)cc(C(F)(F)F)n2n1	11.9%	13.7%	-19.9%	?	-7.8%	?
O=C(Nc1ccc2c(c1)OCCO2)c1ccc(Cl)c([N+](=O)[O-])c1	-3.4%	-0.7%	?	?	?	17.8µM*
O=C(N/N=C/c1cccnc1)c1cc(Br)ccc1O	3.16µM*	3.98µM*	4.78µM*	?	?	.
CCCCCNC(=O)CCn1c(=O)[nH]c2ccccc2c1=O	.	.	-3.9%	.	.	.
O=C(C1CCN(c2ccc(N3CCOCC3)nn2)CC1)N1CCN(c2ccc(F)cc2)CC1	-1.1%	-3.4%	2.9%	16.4µM*	-4.1%	-34.8%
COCCNC(=O)/C(C#N)=C/c1cc(C)n(-c2ccc(C)cc2)c1C	1.58µM*	1.58µM*	0.953µM*	?	4.11µM*	.
O=C(NCc1ccccc1)c1cccc2c1C(=O)c1ccc(/C=C/c3ccccc3)cc1S2(=O)=O	.	.	.	-15.9%	2.7%	.
O[C@@H]1COC(Nc2ccc(N=Nc3ccccc3)cc2)C[C@@H]1O (stereo not given in full)	?	3.16µM*	0.338µM*	?	?	.
Cc1ccccc1CNCCCSc1nnnn1-c1ccccc1	.	.	-0.1%	.	.	.
COc1ccc(-c2noc(CCC(=O)N(C)c3cc(Cl)ccc3OC)n2)cc1	.	.	1.9%	.	.	-40.6%
CCc1cc2c(cc3c(=O)n(CC(=O)N4CCN(C)CC4)ncn32)s1	-2.3%	0.8%	-0.5%	?	3.1%	.
Cc1cccc(C(=O)NCC2CCCO2)c1 (stereo not given)	-0.2%	1.5%	3.3%	?	0.0%	14.1%
Cc1ccc2nc(-c3ccccc3)cn2c1	0.112µM*	?	0.12µM*	?	?	0.501µM*
COc1ccc(-c2cc3ccccc3oc2=O)cc1NC(=O)c1cccnc1	-5.9%	6.7%	10.7µM*	0.0%	-3.6%	-5.3%
CCN1CCN(Cc2c(O)ccc3c(=O)c(-c4ccccc4OC)coc23)CC1	0.5%	-1.7%	0.0%	10.7%	1.6%	-13.4%
Cc1ccccc1C1c2[nH]c3ccccc3c2C[C@H]2C(=O)N(c3ccccc3C(=O)NCCCN3CCOCC3)C(=O)N12 (stereo not given in full)	0.8%	1.8%	-0.9%	?	-5.3%	.
CC(O)CNc1nc2sc3c(c2c(=O)n1Cc1ccco1)CCCCC3 (stereo not given)	?	29.5%	16.9µM*	?	10.9%	.
C=CC[C@@H](CC(=O)N[C@@H](CO)Cc1ccccc1)C(=O)N[C@H](COC(=O)[C@@H](CC=C)CC(=O)OC(C)(C)C)Cc1c[nH]c2ccccc12	.	.	.	20.6µM*	-6.9%	.
SMILES	NPC1 promoter act	Rab9 promoter act	FLuc counter	ELG1 repair inh	ELG1 genotox	SMN2 splice up
Cc1cccc(OCC(=O)N(Cc2cccc(Cl)c2)Cc2ccco2)c1C	.	.	-4.3%	.	.	-28.7%
CCc1nc(OCc2ccco2)c2sc3nc4c(cc3c2n1)COC(C)(C)C4	-1.3%	0.1%	-19.6%	?	-1.6%	.
O=C1CC(c2cccc(O)c2)c2cc3c(cc2N1)OCO3 (stereo not given)	.	.	-13.3%	.	.	-0.1%
CCc1cnc2c(c1SCC(=O)c1ccc(OC)cc1)c(=O)n(C)c(=O)n2C	.	.	3.6%	.	.	.
NS(=O)(=O)c1ccc(N/C=C/C(=O)c2ccc(Br)cc2)cc1	?	2.82µM*	-13.5%	?	?	?
CCCCc1ccc(NC(=O)CC(C)C)cc1	?	?	19µM*	?	?	?
COc1cc([N+](=O)[O-])cc(/C=N/NC(=O)Cn2nc(C)cc2C)c1O	-1.9%	-2.6%	2.5%	-27.9%	-4.3%	.
O=C(CSc1nnc(NC(=O)c2ccco2)s1)Nc1ccc(F)cc1	10.7%	19.3%	15.1µM*	?	3.9%	25.6%
Cc1ccc(-c2cc(=O)c3cc(F)ccc3[nH]2)cc1	0.6%	15.6%	26.9µM*	25.3%	12.2%	?
Cc1cc(C)c(S(=O)(=O)Nc2cccc(-c3cn4ccccc4n3)c2)c(C)c1	.	.	9.53µM*	.	.	.
Cn1c(-c2cccs2)nc2ccccc21	3.98µM*	2.51µM*	?	?	8.2%	12.6µM*
CCCC(=O)NCCc1c(I)[nH]c2ccc(OC)cc12	.	.	.	.	.	-20.1%
Cc1ccc(OCc2cc(C(=O)NCc3ccc(OC(F)(F)F)cc3)no2)cn1	-2.2%	2.0%	3.2%	-2.7%	-8.0%	.
Fc1cccc(-c2nnn3c2nc(Cl)c2ccccc23)c1	-3.9%	-0.9%	1.69µM*	?	24.0%	1.2%
CCOC(=O)N1CCC(Nc2ncnc3c2cnn3-c2ccc(Cl)cc2)CC1	?	?	?	?	11.6µM*	7.9%
Cc1nonc1C1CCCN1C(=O)c1cc(COc2ccc(F)cc2F)on1 (stereo not given)	?	2.24µM*	9.53µM*	?	?	.
O=S(=O)(Nc1ccc(-c2cn3ccccc3n2)cc1)c1ccccc1	24.6%	22.8%	13.5µM*	?	?	.
NC(=O)c1ccccc1NC(=O)COC(=O)C1(c2ccccc2)CC1	-0.6%	-3.8%	2.8%	11.5%	-4.1%	.
COc1cccc(CNC(=O)CCn2ccc3cc(S(=O)(=O)N4CCCC4)ccc32)c1	-4.7%	-2.4%	-1.2%	4.3%	-2.1%	.
O=c1ccc(-c2ccc(S(=O)(=O)Nc3ccc(F)cc3)o2)n[nH]1	-0.5%	-0.7%	-0.2%	6.9%	-1.1%	.
O=C(O)Cc1ccc(S(=O)(=O)N2CCCC2)s1	.	.	.	12.9%	2.1%	.
COc1ccc(C2OC3=C(Nc4cc(C)c(C)cc4N3)C2=O)cc1 (stereo not given)	3.55µM*	2.82µM*	?	?	?	.
CCCN1Cc2cccc(C(=O)Nc3ccc(CC)cc3)c2C1=O	0.2%	0.5%	2.69µM*	?	-0.5%	3.5%

Screens from PubChem.
